From PubChem BioAssay (NCATS)
Inconclusive results are not listed. Calls of active or inactive are those of the source. The call rests on the fitted dose curve; in most records, active means well fitted curve in the direction sought with a large enough effect in the signal ratio; inconclusive means small, poorly fitted or top-dose-only effect, or effect the other way, or a change in a side signal; inactive means no such curve, though single readings can be large or run the other way; the % refers to the signal ratio.

Assay: qHTS Assay for Modulators of Human Peripheral Myelin Protein 22 (PMP22) Expression/Activity (AID 1967)
Settings: Cell-based PMP22 reporter, dual-color luciferase ratio, 0% = compound-free control cells, mouse Pmp22 promoter in mouse Schwann cells; series mostly up to 115 µM
Text: Charcot-Marie-Tooth-Association [CMTA]
NIH Chemical Genomics Center [NCGC]
Charcot-Marie-Tooth (CMT) disease was first characterized by Jean-Martin Charcot and Pierre Marie in France and, independently, by Howard Henry Tooth in England in 1886. CMT is one of the most common inherited neurological diseases, affecting about 125,000 Americans. […] The most common cause of CMT is known as CMT1A, and is caused by a duplication of the PMP22 gene, leading to over-expression of this protein. PMP22 is a glycosylated intrinsic membrane protein accounting for 2-5% of the myelin protein content and over-expression leads to demyelination and subsequently axonal loss.
A cell-based assay for PMP22 expression modulation was developed by Drs. Ned Mantei and Ueli Suter on behalf of the CMTA. This assay employs a mouse Schwann cell line, MSC80 (Boutry et al., 1992), that was engineered to have the mouse Pmp22 promoter driving expression of a green light-emitting click beetle luciferase (CBG68; Chroma-Gl developed by Promega Corp). A red light-emitting click beetle luciferase (CBR; developed by Promega Corp: CBG68 and CBR differ by only a few amino acids within the D-luciferin binding pocket) under control of the EF-alpha promoter is also stably expressed in the same cells for use as an internal control for nonspecific promoter- or reporter-based effects.
NCGC Assay Protocol Summary:
Cells were seeded in white solid 1536-well plates at between 500-750 cells/4uL in DMEM medium containing 10% FBS, w/o phenol red. After overnight incubation at 37 degree Celsius/5% C02, 23 nL of compounds or DMSO were delivered to each well using a pin tool, followed by 24h-incubation at 37 degree Celsius/5% C02. Then 4 uL Chroma-Glo luminescent substrate mix (Promega) was added to each well. Luminescence was measured on a ViewLux plate reader (Perkin Elmer) using a 540/25 nm filter for green luminescence and a 618/8 nm filter for red luminescence. The green and red luminescent signals were corrected for red and green luminescence filter overlap using filter calibration constants (determined using control cell lines expressing either the green or red CBLuc reporters using the procedures given in Davis et al., 2007). The %Activity was determined from the ratio of corrected green/red luminescent values. Green luminescent and ratio %Activity was determined by normalizing to the signal between of untreated cells (0% Activity)
Keywords: luminescence, PMP22, CMT1A, NCGC, CMTA, qHTS
Concentration-response curves were fitted to the signals arising from the green luminescence (PMP22 promoter driven expression) and the red luminescence (control promoter) as well as the calculated ratio. The concentration-effect curves were then classified based on curve quality (r2), response magnitude and degree of measured activity.

SMILES | outcome
CC(=O)OC(C)C[N+](C)(C)C (configuration not stated) | inactive
C#CCN(C)CCCOc1ccc(Cl)cc1Cl | inactive
CC(C(=O)O)c1ccc(CC2CCCC2=O)cc1 (configuration not stated) | inactive
CCCCNC(=O)NS(=O)(=O)c1ccc(C)cc1 | inactive
CC(C)NCC(O)c1cc(O)cc(O)c1 (configuration not stated) | inactive
O=C(CCNNC(=O)c1ccncc1)NCc1ccccc1 | inactive
CCN(CC)CC(=O)Nc1c(C)cccc1C | inactive
CC(=O)OCC1=C(C(=O)O)N2C(=O)[C@@H](NC(=O)Cc3cccs3)[C@H]2SC1 | inactive
Cc1ccc(S(=O)(=O)NC(=O)NN2CCCCCC2)cc1 | inactive
CN/C(=C\[N+](=O)[O-])NCCSCc1ccc(CN(C)C)o1 | inactive
NS(=O)(=O)c1cc2c(cc1Cl)NC(C1CC3C=CC1C3)NS2(=O)=O (configuration not stated) | inactive
CCN(Cc1ccncc1)C(=O)C(CO)c1ccccc1 (configuration not stated) | inactive
N[C@@H](COP(=O)(O)O)C(=O)O | inactive
O=C(O)CP(=O)(O)O | inactive
COc1cc(Cc2cnc(N)nc2N)cc(OC)c1OC | inactive
c1ccc2c(c1)CCCC2C1=NCCN1 (configuration not stated) | inactive
CCCCCN(CCCCC)C(=O)C(CCC(=O)O)NC(=O)c1ccc(Cl)c(Cl)c1 (configuration not stated) | inactive
